# Reference: paper PMC4336329 (PLoS ONE, 2015)
# Screen size: about 310,000 compounds; about 14,000 (4.5%) showed an effect of 50% or more. The effect is printed as a negative number. For the sample, strong results were picked, then their nearest neighbours and some compounds at random.
# Molecular target: human ether-à-go-go-related gene (hERG) potassium channel (human, UniProt Q12809)
# Assay: primary screen, population patch clamp on CHO cells stably expressing hERG; higher = less effect of the substance
# 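Further: peak tail current of the secondary pulse compared with the same well before compound.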
# Sequence of human ether-à-go-go-related gene (hERG) potassium channel (Q12809 whole entry, looked up): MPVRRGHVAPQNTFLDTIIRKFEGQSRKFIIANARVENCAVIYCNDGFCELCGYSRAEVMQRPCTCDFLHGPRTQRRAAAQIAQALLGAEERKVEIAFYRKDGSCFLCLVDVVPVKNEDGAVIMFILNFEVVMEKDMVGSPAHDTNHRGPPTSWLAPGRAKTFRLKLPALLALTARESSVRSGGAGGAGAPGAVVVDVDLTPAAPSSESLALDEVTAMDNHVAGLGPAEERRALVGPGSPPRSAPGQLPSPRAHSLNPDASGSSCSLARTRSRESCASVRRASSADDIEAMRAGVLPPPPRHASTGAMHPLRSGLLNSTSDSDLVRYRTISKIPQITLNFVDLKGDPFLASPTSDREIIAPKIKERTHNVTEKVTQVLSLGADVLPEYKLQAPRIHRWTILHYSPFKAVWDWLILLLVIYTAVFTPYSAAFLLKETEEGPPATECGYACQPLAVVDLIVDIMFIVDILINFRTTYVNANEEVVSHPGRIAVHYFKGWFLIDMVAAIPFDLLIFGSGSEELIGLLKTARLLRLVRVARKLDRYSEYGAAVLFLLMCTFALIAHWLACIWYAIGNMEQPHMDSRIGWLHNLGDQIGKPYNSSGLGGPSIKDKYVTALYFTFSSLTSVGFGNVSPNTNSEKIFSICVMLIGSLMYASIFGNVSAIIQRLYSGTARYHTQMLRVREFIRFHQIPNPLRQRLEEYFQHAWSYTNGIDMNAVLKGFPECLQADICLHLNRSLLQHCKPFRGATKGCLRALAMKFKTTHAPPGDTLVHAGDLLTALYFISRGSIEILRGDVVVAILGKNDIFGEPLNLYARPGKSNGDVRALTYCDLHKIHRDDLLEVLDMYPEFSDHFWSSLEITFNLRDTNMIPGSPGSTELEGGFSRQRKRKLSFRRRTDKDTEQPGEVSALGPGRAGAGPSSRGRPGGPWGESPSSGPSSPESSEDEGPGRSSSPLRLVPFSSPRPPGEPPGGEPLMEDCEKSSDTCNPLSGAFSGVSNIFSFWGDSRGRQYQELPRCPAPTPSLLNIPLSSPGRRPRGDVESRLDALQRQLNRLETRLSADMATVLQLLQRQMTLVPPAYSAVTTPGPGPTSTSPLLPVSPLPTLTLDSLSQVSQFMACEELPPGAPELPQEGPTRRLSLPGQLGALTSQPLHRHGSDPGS
row,SMILES,"hERG current change (%, negative = inhibition) at 10uM"
1,CC1=C/C(=N\NC(=S)NCCc2ccccc2)CC(C)(C)C1,-4.83%
2,OCCCNc1nccc(-c2cc(Nc3cccc(Cl)c3)ncn2)n1,9.69%
3,O=C(O)CC(Sc1n[nH]c(=S)s1)C(=O)O (stereo not drawn),18.2%
4,O=C(NCCc1ccc(F)cc1)c1cc([N+](=O)[O-])ccc1N1CCOCC1,-71.4%
5,S=C(NCCc1ccccc1)N1CCN(C23CC4CC(CC(C4)C2)C3)CC1,-75.2%
6,O=C(Nc1ccc(O)c(-c2nc3ccccc3s2)c1)c1cccs1,-9.79%
7,CCCN(CCC)C(=O)CCSCCC(=O)N(CCC)CCC,14.5%
8,COc1ccc(C(=O)N2CCC(C(=O)NC3CC3)CC2)cc1,4.25%
9,COc1ccc(CCCNC(=O)C2CCC(=O)N(CCc3cccc(F)c3)C2)cc1 (stereo not drawn),-53.1%
10,COC(=O)Cn1ncn2c(cc3oc(C)cc32)c1=O,13.1%
11,Cc1ccc2nc(SCC(=O)N3CCC(C)CC3)nc(=O)n2c1,-9.74%
12,N#CCC(=O)N1CCn2c1nc1ccccc12,17.2%
13,O=C(/C(=C/c1ccccc1Cl)c1ccccc1)N1CCOCC1,-3.84%
14,Cc1cc2nc(-c3cccc(NC(=O)c4ccc(Br)o4)c3C)oc2cc1C,5.67%
15,Cc1oc(-c2ccccc2F)nc1CN1CCC(C(=O)NCc2ccco2)CC1,-38%
16,COc1ccc(C2/C(=C(\O)c3ccc4c(c3)OCCO4)C(=O)C(=O)N2Cc2ccco2)c(OC)c1 (stereo not drawn),-9.64%
17,Cc1ccc2nc(SCC(=O)N3CCCC3)nc(=O)n2c1,-0.651%
18,CCOc1ccccc1C(=O)N1CCN(C(c2ccccc2)c2ccccc2)CC1,0.314%
19,Cc1cc(N2CCN(C)CC2)nc2ccc(NC(=S)N3CCC4(CC3)OCCO4)cc12,-34%
20,CSc1cccc(CN2CCN(CCC(C)C)C(CCO)C2)c1 (stereo not drawn),-33.2%
21,Cc1cc(Cl)ccc1NC(=O)CN1C(=O)C(=O)N(C2CCCC2)C1=O,-5%

row,SMILES,"hERG current change (%, negative = inhibition) at 10uM"
1,CCOC(=O)C1CCN(CCC(=O)Nc2ccccc2)CC1,-19.7%
2,O=C(CCOc1ccccc1)Nc1ccnn1C1CCN(Cc2ccccc2)CC1,-50%
3,COc1ccc2[nH]c(C)c(CCNCc3cn(C)c4ccccc34)c2c1.O=C(O)C(=O)O,-27.8%
4,CC(=O)c1cc2ccccc2oc1=O,2.96%
5,CC1(CC(=O)N/N=C/c2cc3c(cc2Br)OCO3)OCCO1,15.5%
6,COC(=O)c1ccccc1S(=O)(=O)N1CCC(C(=O)OCC(=O)c2ccccc2OC)CC1,-16.8%
7,C=CCn1c(SCn2nnc3ccccc3c2=O)nc2scc(-c3cccs3)c2c1=O,-5.21%
8,CC(=O)Nc1ccc(/C=C/C(=O)c2ccccc2)cc1,9.09%
9,Clc1ccc2noc(-c3ccccc3)c2c1,7.67%
10,COCCn1c(SCC(=O)Nc2cc(C(C)(C)C)nn2-c2ccccc2)nnc1-c1ccncc1,-60%
11,O=C(NCCCCO)c1ccc2c3c(cccc13)CC2,7.52%
12,CCCCn1c(SC(C)C(=O)c2ccc(OC)cc2)nc2cc(S(N)(=O)=O)ccc21 (stereo not drawn),-18.1%
13,Cc1c(C(=O)NCC(C)C)sc2nc(-c3ccc(F)cc3)cn12,-5.46%
14,CC(OC(=O)c1cc(S(=O)(=O)N2CCOCC2)ccc1Br)C(=O)N1CCOCC1 (stereo not drawn),-12%
15,O=P1(O)C=C(c2ccccc2)OC(c2ccccc2)=C1,23.9%
16,COc1cc2c(c(OC)c1OC)C(=O)CC2,15.6%
17,COc1ccc(NC(=O)N2CCN(c3cccc(C(F)(F)F)c3)CC2)cc1OC,-1.73%
18,O=C(/C=C/c1ccc([N+](=O)[O-])cc1)NCCSCc1ccco1,-61.3%
19,CC1CCN(CCCOc2ccc(OCc3ccccc3)cc2)CC1.O=C(O)C(=O)O,-71.4%
20,Cc1[nH]c2ccccc2c1C(=O)CN1CCN(C/C=C/c2ccccc2)CC1,-73.4%
21,CCN(CC)c1ccc2cc(-c3nc4ccccc4n3C)c(=O)oc2c1,22.9%
